Screening results deposited in PubChem by several laboratories.
The list is not random: actives were taken first. Their share in the collection is about 2.5%.
Efflux pump inh = inhibitors of Candida efflux pumps in yeast, primary screen, S. cerevisiae, Nile Red, multiplex | S. cerevisiae Candida pump triplex | 330,000 compounds, 0.44% hits | inhibition, % at 10 µM;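 active means plate passing quality check with inhibition over a set limit, or well fluorescence over plate mean plus 4 SD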;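 further: Nile Red retained in pooled yeast measured as flow cytometry median fluorescence; higher means more Nile Red kept so more efflux inhibition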
V-ATPase pH = regulators of yeast V-ATPase proton pumping, primary screen, pHLuorin cytosolic pH fluorescence; S. cerevisiae; 350,000 compounds, 0.37% hits; response, % at 10 µM; in the data active means response mostly above about 7.3%, no sharp cut-off; inactive means mostly below about 5.4%; further: actives read high
ATG4B inh = ATG4B protease inhibitors, primary screen, biochemical, fluorescence, uHTS; Cysteine protease ATG4B (Homo sapiens), Q9Y4P1; ATG4B cleavage of LC3-PLA2, NBD-HPC fluorescence, 1 h; inhibition, % at 8.33 µM; 340,000 compounds, 0.51% hits; in the data active means inhibition above about 40%
Target sequence (Q9Y4P1 whole entry, looked up): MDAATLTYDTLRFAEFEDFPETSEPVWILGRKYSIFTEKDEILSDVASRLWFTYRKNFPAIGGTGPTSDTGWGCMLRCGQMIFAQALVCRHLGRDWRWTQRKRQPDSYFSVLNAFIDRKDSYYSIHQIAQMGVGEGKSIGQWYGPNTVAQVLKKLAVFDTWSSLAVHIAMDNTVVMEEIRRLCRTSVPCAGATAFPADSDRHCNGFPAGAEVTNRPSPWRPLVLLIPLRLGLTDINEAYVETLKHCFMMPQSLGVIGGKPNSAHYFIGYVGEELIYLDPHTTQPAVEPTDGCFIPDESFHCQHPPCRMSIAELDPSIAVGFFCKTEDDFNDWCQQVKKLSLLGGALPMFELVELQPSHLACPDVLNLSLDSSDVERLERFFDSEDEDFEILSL
AI-2 QS modul = Vibrio harveyi AI-2 quorum sensing modulators, primary screen, JMH597 strain, luminescence/OD600 ratio. Vibrio harveyi JMH597 AI-2 luminescence/OD600 ratio, 9 h; active compounds read low; strain lacks LuxN and CqsS sensors; 0 = neutral-control median. activity change, % at 7.5 µM. 300,000 compounds, 0.4% hits. AID 2094, 2009; in the data active means activity change below about -75%, passing the limit was not always enough;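 further: luminescence divided by OD600 gain over 9 h not by final OD600 alone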
Mot1-301 SUMO = yeast Mot1-301 growth rescue at high temperature, primary screen, SUMOylation pathway inhibitor project, S. cerevisiae, ATP luminescence, 38.5C | S. cerevisiae Mot1-301 growth rescue; percent above DMSO median, 100 means doubled | growth rescue, % at 18.8 µM | 320,000 compounds, 1% hits | AID 2716, 2010;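 active means every valid replicate shows activation above 250% relative to neutral control wells; inactive means the rest, any valid replicate at or below 250%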
A number is an active result; - = inactive; ? = inconclusive; . = no result given.

SMILES | Efflux pump inh | V-ATPase pH | ATG4B inh | AI-2 QS modul | Mot1-301 SUMO
Cc1cc(C)n(C(CC(=O)N2CCc3ccccc3C2)C(=O)O)n1 (stereo not given) | - | 16 | - | - | -
Oc1c(CN2CCCCC2)cc(Br)c2cccnc12 | - | - | - | -87 | -
CCC(=O)Nc1ccc(C(=O)COC(=O)Cc2ccsc2)cc1 | - | - | - | . | -
O=C(COC(=O)CNC(=O)c1ccc(Cl)cc1)Nc1ccc(Cl)cn1 | - | 13 | - | . | -
COc1cc(/C=C/C(=O)CC(=O)/C=C/c2ccc(O)c(OC)c2)ccc1O | - | - | 49.3 | - | -
COc1ccccc1Cn1c(/C=C/c2ccccc2)nc2ccccc21 | - | - | - | - | 408
COc1ccc(N2CC(C(=O)NCCc3ccc(OC)c(OC)c3)CC2=O)cc1 (stereo not given) | - | - | - | - | -
O=C(NCCCN1CCCC1=O)c1ccc(NS(=O)(=O)c2cccc([N+](=O)[O-])c2)cc1 | - | - | - | - | -
c1ccc(CCc2nc(-c3cccnc3)no2)cc1 | - | - | - | -93.3 | -
Cc1cc(C)cc(OCC(O)CN2CCN(Cc3ccc4c(c3)OCO4)CC2)c1 (stereo not given) | - | - | - | - | 310
Cc1cccc(C(=O)c2cn[nH]c2-c2ccc(C)cc2O)c1 | - | - | - | - | -
Cc1nnc(N2C(=O)c3cccc4c([N+](=O)[O-])ccc(c34)C2=O)s1 | 2.1 | - | - | - | -
CC(C)NC(=O)NC(=O)COC(=O)/C=C/c1ccccc1[N+](=O)[O-] | - | - | - | - | -
Cc1ccc(NC(=O)NNc2cccc(Cl)n2)cc1 | - | - | - | - | .
COc1ccc(/C=C/c2nc3ccccc3n2Cc2ccccc2OC)cc1 | - | - | - | - | 323
O=C(COC(=O)CNC(=O)c1ccco1)NCCN1C(=O)CSC1=O | - | - | - | - | 320
O=S(=O)(c1ccccc1)N1CCN=C1SCc1ccc(Cl)c(Cl)c1 | - | 37 | - | - | -
Cc1c(/C=N/NC(=O)C(C)(C)Oc2ccc(Cl)cc2)cnn1C | - | - | - | - | -
O=C(c1cc2cc(F)ccc2[nH]1)N1CCN(Cc2ccc3c(c2)OCO3)CC1 | - | 14 | - | ? | -
CC(C)CCOc1cccc(OCC(=O)Nc2ccncc2)c1 | - | - | - | - | 317
Cc1ccsc1CN(C)C(=O)CN1C(=O)NC(c2ccccc2)(c2ccccc2)C1=O | - | - | - | . | -
COc1ccc(CNC(=O)CCS(=O)(=O)Cc2cccc(Cl)c2)c(OC)c1 | - | 14 | - | - | -
CC(=O)c1cccc(OCc2cc(C(=O)N3C[C@@H](C)O[C@@H](C)C3)no2)c1 | - | - | - | - | -
CCCCNC1c2ccccc2C(=O)N1Cc1ccccc1 (stereo not given) | - | 17 | - | - | -
C(=C\c1nccc2c1[nH]c1ccccc12)/c1ccccc1 | - | - | - | - | -
SMILES | Efflux pump inh | V-ATPase pH | ATG4B inh | AI-2 QS modul | Mot1-301 SUMO
COc1ccc(/C=N/NC(=O)Cn2nnc3ccccc32)cc1OC | - | - | - | -91.9 | -
Cc1ccccc1NC(=O)CSc1ccc(-c2cccnc2)nn1 | - | - | - | - | -
O=C1CNC(=S)N1CCc1ccc(O)c(O)c1 | - | - | - | - | -
Cc1ccc(CCNS(=O)(=O)c2ccc3c(c2)C(C)(C)C(=O)N3C)cc1 | - | 25 | - | - | -
O=[N+]([O-])c1ccccc1N(CC1CO1)S(=O)(=O)c1ccccc1 (stereo not given) | - | - | - | - | -
COc1ccc(CC(=O)Nc2cc(Cl)ccc2O)cc1 | - | - | - | -94 | -
COc1ccc(N(CC(=O)Nc2nccs2)S(=O)(=O)c2c(C)nn(C)c2C)cc1 | - | 14 | - | . | -
COc1cc([N+](=O)[O-])cc(/C=N/NC(=O)CSc2nnc(-c3ccccc3)n2C)c1O | - | . | - | - | -
COc1ccc(-n2nnnc2SCC(=O)c2cccc(OC)c2)cc1 | - | - | - | - | -
Cc1ccc(S(=O)(=O)N2CCOCC2)cc1C(=O)Nc1ccc(S(=O)(=O)Nc2nccs2)cc1 | - | - | - | - | -
CCOC(=O)c1oc2ccccc2c1CSc1nnnn1-c1ccc(OC)cc1 | - | - | - | - | -
O=[N+]([O-])c1ccc(S(=O)(=O)N/N=C/c2ccsc2)cc1 | - | - | - | - | -
CN1CCc2c(sc(/N=C/c3cc(C(C)(C)C)ccc3O)c2C#N)C1 | - | - | - | - | -
CCC(C)c1ccc(O)c(NC(=O)c2cccnc2)c1 (stereo not given) | - | - | - | - | 390
Cc1ccc(Nc2cc(C)nn2-c2nc(C)cc(=O)[nH]2)cc1 | - | - | - | -160 | -
Cc1c(C(=O)C(=O)N2CC=C(c3ccccc3)CC2)c2ccccc2n1C | - | - | - | - | -
C/C(=N\Nc1nc(N2CCCCC2)nc(N2CCOCC2)n1)c1ccccc1O | - | - | - | - | -
CC(C)N1CCN(c2ccc(OC[C@H]3CO[C@](Cn4cncn4)(c4ccc(Cl)cc4Cl)O3)cc2)CC1 | - | - | - | . | 269
COc1ccc(CN(C)C(=O)c2ccc(COc3ccccc3)cc2)c(OC)c1 | - | - | - | - | -
Cc1ccc(CSc2nnc(NC(=O)Cn3cnc4ccccc4c3=O)s2)cc1 | - | - | - | - | -
CCOC(=O)/C(=N\Nc1cccc(C(F)(F)F)c1)N(CCOC)CCOC | - | - | - | - | .
COc1ccc(/C=C\C(=O)O[C@@H]2C(O)C(O[C@@H]3OC(C)[C@H](O[C@@H]4OCC(O[C@H]5O[C@H](CO)[C@@H](O)C(O)C5O)C(O)C4O)C(O)C3O)[C@H](OC(=O)[C@]34CCC(C)(C)C[C@@H]3C3=CCC5[C@@]6(C)CC(O)C(O[C@@H]7OC(CO)C(O)[C@H](O)[C@H]7O)[C@@](C)(C(=O)O)C6CC[C@@]5(C)[C@]3(CO)CC4)O[C@H]2C)cc1 (stereo not given in full) | - | - | - | . | -
COc1cc(CN2CCC(n3nccc3NC(=O)c3ccc4c(c3)OCO4)CC2)ccc1O | - | - | - | - | -
COc1ccc(C(=O)Nn2c(SCC(=O)NC3CCCC3)nc3ccccc3c2=O)cc1 | - | - | - | - | -
CCCCn1c(C(C)O)nc2ccccc21 (stereo not given) | - | - | - | - | -
Cc1ccccc1-c1noc(C(C)NC(=O)c2ccco2)n1 (stereo not given) | - | - | - | - | -
O=C(Cc1ccc2c(c1)OCCO2)N1CCN(S(=O)(=O)c2cccc(Cl)c2Cl)CC1 | - | - | - | - | -
CC1CCN(C(=O)CSC2=NS(=O)(=O)c3cc(F)ccc3N2)CC1 | - | - | - | - | -
CCCC(O)(c1ccc(Cl)cc1)C(CN1CCOCC1)c1ccc(Cl)cc1 (stereo not given) | - | - | - | - | 292
